Assay results published in PubChem BioAssay (Tox21).
Where “and” joins values, the source holds several entries; their conditions need not be identical. Equal entries are not always repeated. Results filed as inconclusive are left out. A structure can be active in one record and inactive in another. Calls of active or inactive are those of the source. Unless noted, calls follow the shape of the dose curve; as a rule, active = well fitted curve in the direction sought with a large enough effect in the repeat runs; inconclusive = weak or mixed curves; inactive = no such curve, though single readings can be large; an effect the other way counts as inactive or inconclusive.

What was measured:
[1] = qHTS assay to identify small molecule agonists of H2AX (AID 1224845; active = well fitted activation curve with a large enough effect in the signal ratio in the repeat runs, not every such curve was filed as active; the % refers to the signal ratio)
Procedure, shortened: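 Wild-type CHO-K1 cells, plated overnight, exposed 3hr at 37C to 15 concentrations (0.76% DMSO final). Lysed, then HTRF anti-pH2AX (S139) cryptate and anti-H2AX-d2 antibodies, 24 hr room temperature; 665/620 nm emission read.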

[2] = qHTS assay to identify small molecule agonists of the hypoxia (HIF-1) signaling pathway (AID 1224846; active = well fitted activation curve with a large enough effect in the signal ratio in the repeat runs, not every such curve was filed as active; the % refers to the signal ratio)
Procedure, shortened: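 HRE-bla ME-180 beta-lactamase reporter cells in medium with 0.5% dialyzed FBS, pre-incubated 5 h then exposed to compounds 17 h at 37C, 5% CO2; reporter induction read with CCF4-AM FRET substrate.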

[3] = qHTS assay to identify small molecule agonists of H2AX - cell viability counter screen (AID 1224847; calls by dose curve; also: nearly all actives have a fitted effect of over 30% in size; also: potency is read from the fitted curve at half-maximal effect)
Procedure, shortened: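 Wild-type CHO-K1 cells (10% FBS medium) were plated overnight at 37C, exposed to compounds at 15 concentrations for 3 hr at 37C (0.76% DMSO final), and viability was read as CellTiter-Glo luminescence after 30 min at room temperature.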

[4] = qHTS assay to identify small molecule antagonists of the estrogen related receptor (ERR) signaling pathway from Tox21 library (AID 1224848); also: nearly all actives have a fitted effect of over 50% in size
Procedure, shortened: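 ERR reporter cell line (from NTP) seeded 2,000 cells/well, rested 6 h at 37 C/5% CO2, then pin-dosed with compounds in DMSO. After 18 h at 37 C, ONE-Glo added; luminescence read after 30 min at room temperature.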

[5] = qHTS assay to identify small molecule agonists of the estrogen related receptor (ERR) signaling pathway from Tox21 library (AID 1224849; calls by dose curve; also: nearly all actives have a fitted effect of over 15% in size); conditions: ERR reporter cell line, ONE-Glo luciferase, 18 h
Procedure, shortened: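 ERR reporter cells (NTP line) pre-incubated 6 hours at 37 C, then exposed to compounds for 18 hours at 37 C. ONE-Glo luciferase luminescence was read after 30 minutes at room temperature.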

[6] = qHTS RealTime-Glo MT Cell Viability Assay in HepG2 cells - 24 hour (AID 1224867); also: nearly all actives have a fitted effect of over 50% in size
Procedure, shortened: (§1)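 Tox21 10K library screened in qHTS format on HepG2 cells carrying RealTime-Glo reagents. Compounds were added after a 5 h preincubation, and the luminescent signal from continuous culture was measured repeatedly during 40 h treatment.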

[7] = qHTS RealTime-Glo MT Cell Viability Assay in HEK293 cells - 32 hour (AID 1224868); also: nearly all actives have a fitted effect of over 50% in size; also: potency is read from the fitted curve at half-maximal effect
Procedure, shortened: (§2)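 Luminescence generated by NanoLuc from substrate produced by living HEK293 cells served as the viability signal. Each value reflects the reading at its stated time point during continuous 40 h compound exposure at 37 C.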

[8] = A CellTox Green Cytotoxicity Assay to monitor cytotoxicity in HEK293 cells - 0 hour (AID 1224869); also: nearly all actives have a fitted effect of over 50% in size; also: potency is read from the fitted curve at half-maximal effect
Procedure, shortened: (§3)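 HEK293 cells, 600/well, were preincubated 5 hours and then exposed to compounds at 37 C for up to 40 hours. A cell-impermeant cyanine dye staining dead-cell DNA was read by fluorescence at 0, 8, 16, 24, 32 and 40 h time points.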

[9] = qHTS RealTime-Glo MT Cell Viability Assay in HepG2 cells - 40 hour (AID 1224870); also: nearly all actives have a fitted effect of over 50% in size
Procedure, shortened: (§4)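 HepG2 cells (600/well) mixed with RealTime-Glo MT reagent, settled 5 h at 37 C/5% CO2 before compound addition. Nonlytic NanoLuc luminescence from viable-cell prosubstrate reduction read repeatedly during 40 h treatment at 37 C.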

[10] = A CellTox Green Cytotoxicity Assay to monitor cytotoxicity in HEK293 cells - 40 hour (AID 1224871); also: nearly all actives have a fitted effect of over 45% in size; also: potency is read from the fitted curve at half-maximal effect
Procedure, shortened: as §3

[11] = qHTS RealTime-Glo MT Cell Viability Assay in HEK293 cells - 16 hour (AID 1224872); also: nearly all actives have a fitted effect of over 50% in size; also: potency is read from the fitted curve at half-maximal effect
Procedure, shortened: as §2

[12] = qHTS RealTime-Glo MT Cell Viability Assay in HepG2 cells - 8 hour (AID 1224873); also: nearly all actives have a fitted effect of over 55% in size
Procedure, shortened: as §4

[13] = qHTS RealTime-Glo MT Cell Viability Assay in HEK293 cells - 40 hour (AID 1224874); conditions: RealTime-Glo luminescence; max response: stronger effect = lower value; also: nearly all actives have a fitted effect of over 50% in size; also: potency is read from the fitted curve at half-maximal effect
Procedure, shortened: (§5)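 600 cells/well were plated with the nonlytic NanoLuc/prosubstrate reagent, pre-incubated 5 h, then given 23 nL of compound in DMSO. Incubation at 37 C for 40 h, with luminescence from viable-cell-reduced substrate read repeatedly from 0 h.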

[14] = A CellTox Green Cytotoxicity Assay to monitor cytotoxicity in HEK293 cells - 24 hour (AID 1224875); also: nearly all actives have a fitted effect of over 45% in size
Procedure, shortened: as §3

[15] = A CellTox Green Cytotoxicity Assay to monitor cytotoxicity in HepG2 cells - 16 hour (AID 1224876); also: nearly all actives have a fitted effect of over 45% in size; also: potency is read from the fitted curve at half-maximal effect
Procedure, shortened: (§6)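 HepG2 cells, 600/well, preincubated 5 h with CellTox Green dye, then exposed to Tox21 compounds in DMSO at 37 C for up to 40 h. Dead-cell DNA fluorescence read at the indicated time point.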

[16] = qHTS RealTime-Glo MT Cell Viability Assay in HepG2 cells - 32 hour (AID 1224877); also: nearly all actives have a fitted effect of over 55% in size
Procedure, shortened: as §1

[17] = A CellTox Green Cytotoxicity Assay to monitor cytotoxicity in HepG2 cells - 24 hour (AID 1224878); also: nearly all actives have a fitted effect of over 45% in size; also: potency is read from the fitted curve at half-maximal effect
Procedure, shortened: as §6

[18] = A CellTox Green Cytotoxicity Assay to monitor cytotoxicity in HepG2 cells - 40 hour (AID 1224879); also: nearly all actives have a fitted effect of over 40% in size; also: potency is read from the fitted curve at half-maximal effect
Procedure, shortened: as §6

[19] = qHTS RealTime-Glo MT Cell Viability Assay in HEK293 cells - 0 hour (AID 1224880)
Procedure, shortened: as §5

[20] = A CellTox Green Cytotoxicity Assay to monitor cytotoxicity in HEK293 cells - 32 hour (AID 1224881); also: nearly all actives have a fitted effect of over 40% in size; also: potency is read from the fitted curve at half-maximal effect
Procedure, shortened: as §3
% is scaled to controls: 0 for no effect and ±100 for the full control effect.

O=C(O)COc1cc(Cl)c(Cl)cc1Cl
active: Potency [13] 15.5 µM
inactive: Potency [1] | outcome [2] | Potency [3] | Potency [4] | activity change, positive = activation ([5]; at 92.4 µM (top of the series)) -7.72% and -14.1% | Potency [6] | Potency [8] | Potency [9] | Potency [10] | Potency [11] | Potency [12] | max response [13] 6.38% | Potency [14] | Potency [15] | Potency [16] | Potency [17] | Potency [18] | outcome [19] | Potency [20]
inactive and 15.5 µM (active): Potency [7]

Nc1ccccc1C(=O)OCCc1ccccc1
active: Potency [3] 101 µM and 89.8 µM | activity change, positive = activation ([5]; at 92.4 µM (top of the series)) 18.1% and 10.8% | Potency [10] 21.9 µM | Potency [11] 24.5 µM | Potency [13] 24.5 µM | Potency [15] 21.9 µM | Potency [17] 21.9 µM | Potency [18] 21.9 µM | Potency [20] 21.9 µM
inactive and 43.6 µM (active): Potency [8]
inactive: Potency [1] | outcome [2] | Potency [4] | Potency [6] | Potency [9] | Potency [12] | Potency [16] | outcome [19]

CCNC(=O)NC(=O)/C(C#N)=N/OC
inactive: Potency [1] | outcome [2] | Potency [3] | Potency [4] | activity change, positive = activation ([5]; at 92.4 µM (top of the series)) -6.66% | Potency [6] | Potency [7] | Potency [9] | Potency [10] | Potency [11] | Potency [12] | max response [13] 18.1% | Potency [14] | Potency [15] | Potency [16] | Potency [17] | Potency [18] | outcome [19] | Potency [20]

CCCCCl
inactive: Potency [1] | outcome [2] | Potency [3] | Potency [4] | activity change, positive = activation ([5]; at 92.4 µM (top of the series)) -0.331% | Potency [6] | Potency [7] | Potency [9] | Potency [10] | Potency [11] | Potency [12] | Potency [14] | Potency [15] | Potency [17] | Potency [18] | outcome [19] | Potency [20]

O=C(O)c1ccc(=O)[nH]c1
inactive: Potency [1] | outcome [2] | Potency [3] | Potency [4] | activity change, positive = activation ([5]; at 42.5 µM (top of the series)) 5.02% | Potency [6] | Potency [7] | Potency [9] | Potency [10] | Potency [11] | Potency [12] | max response [13] 5.8% | Potency [14] | Potency [15] | Potency [16] | Potency [17] | Potency [18] | outcome [19] | Potency [20]

Clc1ccc(Cl)c(Cl)c1
inactive: Potency [1] | outcome [2] | Potency [3] | Potency [4] | activity change, positive = activation ([5]; at 92.4 µM (top of the series)) -0.809% and 5.15% | Potency [6] | Potency [7] | Potency [8] | Potency [9] | Potency [10] | Potency [11] | Potency [12] | Potency [14] | Potency [15] | Potency [16] | Potency [17] | Potency [18] | outcome [19] | Potency [20]

CCCCCCCCCCCCN(C)C
inactive: Potency [1] | outcome [2] | Potency [3] | Potency [4] | activity change, positive = activation ([5]; at 92.4 µM (top of the series)) 3.27% | Potency [6] | Potency [7] | Potency [8] | Potency [9] | Potency [10] | Potency [11] | Potency [12] | max response [13] -4.6% | Potency [14] | Potency [15] | Potency [16] | Potency [17] | outcome [19] | Potency [20]

Oc1cccc(Cl)c1
inactive: Potency [1] | outcome [2] | Potency [3] | Potency [4] | activity change, positive = activation ([5]; at 92.4 µM (top of the series)) 1.9% | Potency [6] | Potency [7] | Potency [8] | Potency [9] | Potency [10] | Potency [11] | Potency [12] | max response [13] 0.464% | Potency [14] | Potency [15] | Potency [16] | Potency [17] | Potency [18] | outcome [19] | Potency [20]

C=CCOCC1CO1 (stereo not given)
inactive: Potency [1] | outcome [2] | Potency [3] | Potency [4] | activity change, positive = activation ([5]; at 92.4 µM (top of the series)) -3.54% | Potency [6] | Potency [7] | Potency [8] | Potency [9] | Potency [10] | Potency [11] | Potency [12] | max response [13] -8.98% | Potency [14] | Potency [15] | Potency [16] | Potency [17] | Potency [18] | outcome [19] | Potency [20]

O=C(Cl)OCCOCCOC(=O)Cl
inactive: Potency [1] | outcome [2] | Potency [3] | Potency [4] | activity change, positive = activation ([5]; at 92.4 µM (top of the series)) 1.12% | Potency [6] | Potency [7] | Potency [8] | Potency [9] | Potency [10] | Potency [11] | Potency [12] | max response [13] 3.34% | Potency [14] | Potency [15] | Potency [16] | Potency [17] | Potency [18] | outcome [19] | Potency [20]

CC1(C)CC(=O)CC(C)(C)N1[O]
inactive: Potency [1] | outcome [2] | Potency [3] | Potency [4] | activity change, positive = activation ([5]; at 92.4 µM (top of the series)) -0.242% | Potency [6] | Potency [7] | Potency [8] | Potency [9] | Potency [10] | Potency [11] | Potency [12] | max response [13] 2.69% | Potency [14] | Potency [15] | Potency [17] | Potency [18] | outcome [19] | Potency [20]

ClCc1ccccc1Cl
inactive: Potency [1] | outcome [2] | Potency [3] | Potency [4] | activity change, positive = activation ([5]; at 92.4 µM (top of the series)) 8.41% | Potency [6] | Potency [8] | Potency [9] | Potency [10] | Potency [11] | Potency [12] | max response [13] -3.09% | Potency [14] | Potency [15] | Potency [16] | Potency [17] | Potency [18] | outcome [19] | Potency [20]
